Sampled rows, rich in hits. Any-hit rate of the full collection: about 3%.
ROMK primary: modulators of human ROMK potassium channel. Tet-inducible ROMK, thallium flux fluorescence; actives lie on both sides. AID 1918. B-score at 10 µM. P48048. actives 2% (n = 130,000);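 active = signal ratio slope over the read window, or its plate-corrected B-score, at least 3 SD from the plate mean, either direction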;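 also: B-score of the F/F0 ratio slope over 7 to 12 s after thallium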
Target sequence (P48048 whole entry, looked up): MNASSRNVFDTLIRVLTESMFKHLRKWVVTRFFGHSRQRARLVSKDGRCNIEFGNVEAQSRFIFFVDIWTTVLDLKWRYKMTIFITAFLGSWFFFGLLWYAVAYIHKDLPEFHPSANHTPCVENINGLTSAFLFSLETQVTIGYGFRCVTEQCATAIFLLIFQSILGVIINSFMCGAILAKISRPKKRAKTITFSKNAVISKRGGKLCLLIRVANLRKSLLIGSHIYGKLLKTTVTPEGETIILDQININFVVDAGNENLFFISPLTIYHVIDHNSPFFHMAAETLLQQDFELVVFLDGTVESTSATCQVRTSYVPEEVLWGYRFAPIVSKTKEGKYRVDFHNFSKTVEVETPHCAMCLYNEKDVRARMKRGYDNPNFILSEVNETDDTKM
HMGR II inh: inhibitors of class II HMG-CoA reductase from Enterococcus faecalis | purified E. faecalis HMGR, NADPH absorbance 340 nm kinetic | inhibition, % at 10 µM | actives 0.41% (n = 190,000) | AID 1066;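 active = inhibition above a set limit, the median over all tested compounds plus 3 SD, cut at about 9.5% in these data; inconclusive = no clear call, values can overlap the other calls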;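 also: enzyme runs in reverse so mevalonate oxidation gives rising NADPH absorbance; 0% = complete reaction with DMSO and 100% = background rate lacking mevalonate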
zVAD death inh: L929 zVAD cell death inhibition; viability rescue, % at 10 µM; AID 1377; actives 0.38% (n = 220,000); L929 zVAD necroptosis rescue, ATP luminescence, 24 h; with zVAD 60 µM;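 active = activation, scaled between plate controls, above about 75%, limit read from the data; inactive = activation under that limit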;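 also: 0% = zVAD with DMSO and 100% = DMSO alone without zVAD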
TNF death inh: inhibitors of TNF-alpha induced necroptosis in Jurkat FADD-/- cells | activation (protection from cell death), % at 10 µM | Jurkat FADD-/- TNF necroptosis rescue, ATP luminescence, 24 h; 0 = TNF only, 100 = no-TNF cells | actives 0.068% (n = 220,000);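 active = activation, meaning protection from cell death, of at least 50% relative to plate controls; inactive = activation below 50%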;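 also: necroptosis triggered by 40 ng/mL TNF-alpha added together with compound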
Calpain2 inh: blocks pig calpain II enzyme activity; AID 1236; purified calpain II, fluorogenic peptide substrate, 30 min; actives 0.37% (n = 220,000); inhibition, % at 16 µM;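 active = inhibition above about 50%, limit read from the data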
14-3-3 Bad inh: disrupts binding of bovine 14-3-3 zeta to phospho-Bad peptide; P63103; TR-FRET 14-3-3zeta/Dy647-pBad peptide displacement, 1 h; inhibition, % at 21.7 µM; actives 0.71% (n = 220,000); AID 781;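 active = inhibition above about 70%, limit read from the data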;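 also: 0% = full 14-3-3 plus peptide FRET controls and 100% = background without 14-3-3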
ROMK retest: confirmation of human ROMK potassium channel modulators | normalized thallium flux (F/F0 slope) at 10 µM | actives 54% (n = 3,000) | ROMK thallium flux, fluorescence ratio; stronger effect = lower value | shares compounds with ROMK primary | AID 1917;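 active = Flux at 10 µM at least 3 SD below or above vehicle control mean in one or both replicates; inconclusive = no clear call, values can overlap the other calls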
An asterisk follows results filed as active; i = inactive; u = inconclusive; x = no result given.

SMILES	ROMK primary	HMGR II inh	zVAD death inh	TNF death inh	Calpain2 inh	14-3-3 Bad inh	ROMK retest
Cn1c(=O)c([N+](=O)[O-])c(Cl)c2ccccc21	-5.1*	1	20	-6	-14	-3	0.049*
Cc1cc(NC(=O)CSc2ncnc3sc(C)c(C)c23)no1	0.21	8	3	1	-28	-2	x
CN(C)CC1CCCCC1OC(=O)c1ccc(Br)cc1 (centres undefined)	0.32	0	-1	2	-30	-9	x
CCOc1ccccc1N1CCN(C(=O)Nc2cccc(Cl)c2)CC1	-3.1*	1	1	-1	4	-11	0.073
N#C/C(=C\c1ccc(C#N)cc1)C(=O)N1CCCC1	-5.1*	-9	1	-3	4	-4	0.04*
O=C1CN(C(=O)c2cc3ccccc3oc2=O)C(c2ccc(F)cc2)c2cc(F)ccc2N1 (centres undefined)	4*	4	-1	4	-12	-8	0.075
CCc1nc(SCC(=O)c2cccs2)c2oc3ccccc3c2n1	x	-3	1	-2	-9	-37	x
O=C(CCCn1cnc([N+](=O)[O-])n1)Nc1cccc2ccccc12	0.022	-1	0	2	-1	-4	0.073
CCCCC(c1nnnn1C1CCCC1)N1CCN(C2CCCCC2)CC1 (centres undefined)	-4.1*	-2	-1	1	-7	6	0.063*
S=C1NCN(C2CCCCC2)CN1Cc1ccccc1	-0.24	-1	0	0	16	-12	x
O=C(Nc1cccc(O)c1)c1cc(S(=O)(=O)N2CCCC2)ccc1Cl	3.4*	2	-1	-3	-19	1	0.1*
CC(=O)c1sc(NC(=O)c2ccccc2)nc1-c1ccccc1	0.55	2	2	0	13	-8	x
O=C(CC1=NCCNC(c2ccccc2)C1)c1ccccc1O (centres undefined)	-2.3*	1	1	4	-9	x	u
COc1ccc(C2CC(C(F)(F)F)n3ncc(C(=O)Nc4c(C)n(C)n(-c5ccccc5)c4=O)c3N2)cc1 (centres undefined)	-6.1*	1	1	-3	20	0	0.076
COc1cc(/C(C)=N/NC(=O)C(O)(c2ccccc2)c2ccccc2)ccc1O	1.7	-1	2	-2	11	1	x
N#CC1=C(N)NC(SCc2ccc(Cl)cc2)=C(C#N)C12CCCCC2	-0.85	0	2	5	64*	-4	0.062*
CCc1ccc2[nH]c(=O)c(CN(CCN(CC)CC)C(=S)NCc3ccco3)cc2c1	-3.3*	-1	1	3	-1	-10	0.064*
C#CCn1c(=NC(=O)CN2C(=O)CCC2=O)sc2cc(S(N)(=O)=O)ccc21	0.26	-7	2	1	-11	-13	x
COc1cc(/C=N/NC(=O)c2cccnc2)ccc1OC(=O)c1ccc([N+](=O)[O-])cc1	-1	2	3	1	20	19	x
COC(=O)C1=C(C)N(C)C(C)=C(C(=O)OC)C1c1ccc(C(=O)OC)cc1	x	-3	0	-8	-16	0	x
Cc1ccc(-c2ccc(/C=N/c3ncn[nH]3)o2)cc1Cl	3.4*	-2	0	-1	-20	2	0.087
CN1CC=C2C(C#N)=C(N)C(C#N)(C#N)C(c3ccsc3)C2C1 (centres undefined)	x	-2	0	0	-22	-3	x
COC(=O)c1ccc2c(=O)n(CCCCCC(=O)NCCNC(C)=O)c(=O)[nH]c2c1	0.55	-3	2	0	-98	0	x
CC(=O)Nc1cccc2c1C(=O)N(c1ccc(C)cc1)C2=O	-2.7*	-1	x	1	-22	-9	0.076
COC(=O)c1ccccc1-c1ccc(C(c2c(C)[nH][nH]c2=O)c2c(C)[nH][nH]c2=O)o1	-3.8*	-1	-2	-4	11	-7	u
SMILES	ROMK primary	HMGR II inh	zVAD death inh	TNF death inh	Calpain2 inh	14-3-3 Bad inh	ROMK retest
CC1=CC(C)(C)Nc2ccc(OC(=O)CN3C(=O)c4ccccc4C3=O)cc21	x	0	14	-8	-475	0	x
O=C(c1ccc(F)cc1)N1CCCC(C(=O)N2CCc3ccccc3C2)C1 (centres undefined)	0.2	x	0	3	-16	-1	x
O=S(=O)(NCc1ccco1)c1cccc2cccnc12	1.3*	0	0	-4	-9	3	0.079
CCOC(=O)CC(NC(=O)Cn1nnc(-c2ccccc2)n1)c1ccc(OC)cc1 (centres undefined)	-0.081	-4	1	2	30	5	x
CCOC(=O)N/N=C/c1ccccc1F	-14*	-2	0	-3	14	-4	0.075
COC(=O)COc1ccc(-c2ccc(F)cc2)cc1C=O	4.7*	-4	1	-2	19	0	u
CCNC(=O)Nn1c(-c2ccccc2)nc2ccccc2c1=O	x	-6	1	-3	11	1	x
Fc1ccc(C(c2nnnn2Cc2cccs2)N2CCN(c3ccccc3)CC2)cc1 (centres undefined)	-0.79	1	-1	0	-3	-4	x
CCOC(=O)N1CCN(C(=O)c2noc(C(C)C)c2[N+](=O)[O-])CC1	1.9	-3	x	-1	21	2	0.079
Cc1ccccc1N1C(=O)C(Oc2ccc(Cl)cc2)C1CNCCCOC(C)C (centres undefined)	-3.2*	0	0	5	17	-2	0.059*
OCCCCNCc1ccc(OCc2ccc(Cl)cc2Cl)cc1	x	7	3	-13	-23	10	0.053*
O=C(Cn1nnc(-c2ccc(Cl)cc2)n1)NCc1ccco1	0.71	4	2	2	-38	4	x
O=C(Nc1cccnc1)c1cc(-c2ccccc2O)on1	3*	x	-1	-1	9	5	u
Cc1ccc2cc(CCNC(=O)Cc3cccs3)c(=O)[nH]c2c1	-2	-2	x	-1	-12	-11	x
COCCCNCC(O)COc1ccccc1F (centres undefined)	0.73	1	1	-1	-20	68	x
NC(CO)(CO)COCc1ccccc1	0.63	0	1	0	9	-12	x
